# Hits are enriched below; roughly 7% of the tested compounds scored in any of these assays.
# ADAM10 inh – inhibits human ADAM10 | O14672 | actives 0.62% (n = 370,000) | recombinant ADAM10, EDANS/DABCYL FRET peptide cleavage, 3 h | inhibition, % at 7 µM | AID 720582;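 active means inhibition above a per-campaign cutoff equal to the mean of compounds falling between control-based bounds plus 3 SD, cut at about 20% in these data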;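 further: 0% = DMSO wells while the 100% control is not disclosed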
# NR3A LBD binder – NR3A (human) ligand-binding domain modulation; Tm shift relative to glycine control, % at 25 µM; actives 2.5% (n = 340,000); AID 1259313; NR3A LBD differential scanning fluorimetry, Tm shift; 0% = protein alone, 100% = glycine-bound protein;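 active means melting temperature shift of at least 10% of the positive control shift, at one fixed dose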
# rCAG RNA binder – binds r(CAG) RNA repeats; inhibition, % at 3 µM; actives 1.3% (n = 370,000); AID 651821; r(CAG) RNA repeat, TO-PRO-1 dye displacement fluorescence;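 active means inhibition above the plate cutoff, the mean of all test compounds on that plate plus 3 SD, cut at about 35% in these data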;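 further: 0% = DMSO alone and 100% = 100 µM mitoxantrone as full dye displacement; higher means more dye released from RNA so lower well fluorescence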
# proKLK7 act – activates the human kallikrein-7 zymogen; purified proKLK7, EDANS-DABCYL substrate fluorescence; 100% is mature enzyme control, 0% vehicle; P49862; actives 0.9% (n = 370,000); activation, % at 7 µM;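 active means activation above the mean of all tested compounds plus 3 SD, computed per campaign excluding outliers beyond control limits, cut at about 13% in these data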
# Target sequence (P49862 whole entry, looked up): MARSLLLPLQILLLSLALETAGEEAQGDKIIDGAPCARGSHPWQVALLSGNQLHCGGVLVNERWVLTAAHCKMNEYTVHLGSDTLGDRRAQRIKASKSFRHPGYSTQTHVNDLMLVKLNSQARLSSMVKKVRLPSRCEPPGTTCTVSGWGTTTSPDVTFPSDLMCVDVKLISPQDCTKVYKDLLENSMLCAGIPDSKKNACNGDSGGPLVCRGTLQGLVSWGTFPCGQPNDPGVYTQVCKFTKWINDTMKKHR
# ADAM17 inh – ADAM17 inhibition, QFRET primary screen; P78536; recombinant ADAM17, EDANS/DABCYL FRET peptide cleavage; inhibition, % at 6.95 µM; actives 0.83% (n = 370,000); AID 720648;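 active means inhibition above the mean of compounds lying between control limits plus 3 SD, set per campaign, cut at about 8.5% in these data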;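 further: 0% = DMSO-only wells as the low control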
# AHR activator – activates the human aryl hydrocarbon receptor | P35869 | activation, % at 5 µM | AHR-responsive luciferase reporter cells, luminescence | actives 2.5% (n = 320,000); in the data active means activation above about 47%;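 further: 0% = vehicle wells and 100% = reference agonist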
# * marks the source's active call; other numbers are inactive results; i = inactive; · = no result given.
SMILES,ADAM10 inh,NR3A LBD binder,rCAG RNA binder,proKLK7 act,ADAM17 inh,AHR activator
Cc1ccc(N2NC(C)(c3cccs3)NC2=S)cc1 (configuration not stated),-21,-28,-2,-1,-6,52*
COc1ccc(NC(=O)COC(=O)CCNS(=O)(=O)c2ccccc2)cc1OC,14,-1,-2,0,3,1
Cn1c(NC(=O)/C=C/c2ccccc2)cc(=O)n(C)c1=O,5,-2,-1,0,-1,78*
O=C(NNC(=O)c1cc2cc(OC(F)(F)F)ccc2[nH]1)c1cccc(C(F)(F)F)c1,15,23*,13,0,3,-1
Cc1ccc(CNC(=O)C2CCCN(S(=O)(=O)c3cccnc3)C2)cc1 (configuration not stated),4,2,-4,0,-1,1
C#CCOCCOCCOCCNc1nc(N2CCN(C(=O)CCCCCCCCCCNC(=O)[C@@H](CCSC)n3cc(CCO)nn3)CC2)nc(N2CCN(C(=O)CCCCCCCCCCNC(=O)[C@H]([C@@H](C)CC)n3cc(CCCCCN)nn3)CC2)n1,·,17*,·,·,·,0
FC(F)(F)c1nc2cc3nc4ccccc4[nH]c3cc2n1,5,-14,10,0,3,55*
Cc1ccc2nc(/C=C/c3cccc(F)c3)ccc2c1,-16,-30,6,0,-5,48*
COc1ccc(OC)c([N+](=O)[O-])c1C(N)=O,-8,1,0,0,-5,-1
CC(=O)n1cc([C@H]2C=C(C(N)=O)O[C@@H](OCc3ccc(CO)cc3)C2)c2ccccc21,-3,1,1,0,-3,73*
S=C(NCCc1ccccc1)Nc1ccc(Br)cc1,5,33*,5,0,5,2
Cc1ccc(-c2csc(NC(=O)c3cccc([N+](=O)[O-])c3)n2)cc1,6,25*,5,0,1,1
CCOC(=O)c1c(-c2ccc(C)o2)csc1NC(=S)NC(=O)c1cccs1,2,18*,12,0,-1,27
Cc1cc2n(n1)C(c1ccsc1)Nc1ccccc1-2 (configuration not stated),-19,0,8,0,-8,19
Cc1nc2sccn2c1-c1nc(-c2cc3ccccc3o2)cs1,-13,-2,5,-1,-9,54*
Cc1ccccc1/C=N\NC(=O)c1csnn1,-5,4,1,-1,-4,51*
COc1ccc(NC(=O)c2cccnc2)c(OC)c1,4,1,-2,0,-2,0
Cc1cc(C)c(CN2CCN(C(=O)Cn3cc(C)c(=O)[nH]c3=O)CC2)c(C)c1,-13,·,3,1,-2,·
COCCCNC(=S)N(Cc1ccccc1)Cc1nc2ccccc2c(=O)[nH]1,-73,-7,-4,1,-26,0
COc1ccc(NC(=O)CSc2nnc(-c3n[nH]c4c3CCC4)n2N)cc1OC,-93,·,0,0,0,·
Cc1cc(C)nc(NC(=O)c2ccc(OC(C)C)cc2)n1,4,-1,-1,-1,-3,49*
O=C(Nc1ccc2c(c1)OCO2)c1cncc(Br)c1,-3,4,3,0,0,93*
CC(=O)C1=C(C)NC(SCC(=O)c2ccccc2)=C(C#N)C1c1ccco1 (configuration not stated),·,·,·,·,·,107*
COc1ccc(Nc2nc(N3CCCC3)c3ccccc3n2)cc1,-6,-1,19,0,-5,50*
CCC(=O)Nc1c(C)nn(-c2ccc(C)c(C)c2)c1C,-5,1,-3,0,-1,19
SMILES,ADAM10 inh,NR3A LBD binder,rCAG RNA binder,proKLK7 act,ADAM17 inh,AHR activator
CCC(C)c1ccc(NC(=O)Nc2cccnc2)cc1 (configuration not stated),4,-3,1,0,3,79*
Cc1noc(C)c1COC(=O)CCc1nc2ccccc2c(=O)[nH]1,-8,21*,1,0,-6,4
CCc1ccc(NC(=O)c2noc3c2CCc2ccccc2-3)cc1,2,4,0,0,-4,24
CC(=O)c1cc(C#N)c(SCc2ccccc2)nc1C,9,15*,2,1,-3,0
CC1=NN(c2ccccc2)C(=O)C1C(=O)C(=O)Nc1ccc(F)cc1 (configuration not stated),0,-9,2,0,-1,-3
CN(C)C(=O)c1ccc(-c2cc(C(F)(F)F)n(C)n2)s1,-4,1,-4,0,-2,-2
O=C(Nc1ccc(NS(=O)(=O)c2ccccc2)cc1)c1ccccc1Cl,-9,35*,6,-1,-2,2
Nc1nc2c(ncn2[C@@H]2O[C@H](C(=O)NCC(c3ccccc3)c3ccccc3)[C@@H](O)[C@H]2O)c(=O)[nH]1,-18,·,6,0,-3,·
NC(=O)c1ccsc1NC(=O)COC(=O)c1ccc(Cl)c(N)c1,-38,23*,19,1,-14,4
Cc1ccc(S(=O)(=O)N2CCCCC2)cc1NC(=O)COC(=O)Cc1cccc(C(F)(F)F)c1,10,-2,-2,-1,4,-2
COc1ccc(C)cc1NC(=O)c1cc(S(=O)(=O)N2CCCCC2)ccc1N1CCOCC1,0,-2,13,-1,6,1
C=CCCC1CN(Cc2ccc(OC)cc2)S(=O)(=O)c2c(cccc2N2CCCC2)O1 (configuration not stated),2,·,4,-1,1,·
C=CCOC(=O)N[C@@H](c1coc2ccccc2c1=O)[C@@H](C)/C=C/CC(=O)OC,-7,·,1,1,-2,·
O=C(O)c1ccc([N+](=O)[O-])cc1,9,2,1,0,2,·
COC[C@H]1CCCN1c1ccc2c(c1)O[C@H]1CCN(C1)S2(=O)=O,-2,·,1,0,-2,·
Nc1ccc(C(=O)N/N=C/c2cccc(Oc3ccccc3)c2)cc1,-5,10*,1,1,2,·
COc1ccc(CCNC(=O)CCN2C(=O)COc3ccccc32)cc1OC,0,1,-7,1,-2,85*
COc1cc2c(cc1NC(=O)CSc1nc3ccccc3[nH]1)oc1ccccc12,·,14*,·,·,·,45
Cc1ccc2[nH]cc(CCNC(=O)c3ccco3)c2c1,2,1,-1,0,0,97*
O=[N+]([O-])c1ccccc1/C=N/Nc1nc(N2CCCC2)nc(N2CCCC2)n1,-1,-2,-3,0,4,51*
Cc1nc(Cc2nnc(SCC(=O)Nc3c(C)cccc3C)o2)cs1,-1,2,0,0,-1,2

# Compound activity as filed in PubChem BioAssay.
